# Experimental data taken from PubChem BioAssay (NCI).
# About 83,000 compounds went through this panel and 20% of them were active in at least one assay; those are over-represented in the sample as a whole.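 Single-concentration screen, 48 h exposure, 96-well plates. Endpoint: percent growth. Below 10 = active.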 Calls of active or inactive are those of the source.
# System: TK-10 renal
# Experiment: NCI-60 one-dose screen, 48 h (100 = growth as untreated, 0 = no growth, -100 = all killed)
# Conditions: 10 µM unless noted
row,SMILES,growth
1,COc1cc2oc(-c3cccc(C(=O)Nc4ccc(C)cc4)c3)cc(=O)c2c(OC)c1OC,53.3% (inactive)
2,O=C1c2ccccc2C2(c3ccc(O)cc3)c3ccccc3Oc3cccc1c32 (centres undefined),84.3% (inactive)
3,COc1ccc(-c2cc(-c3cc(OC)ccc3OC)[nH]c(=O)c2C#N)cc1,84.9% (inactive)
4,N[C@@H]1CCC[C@H]1NCCCCN1C(=O)c2cccc3cccc(c23)C1=O,76.6% (inactive)
5,COC1=CC(c2ccc[nH]2)=N/C1=C\c1[nH]c(C)c(C(=O)OCCn2cc(CCC[C@@H]3Cc4cc(O)ccc4C4CC[C@]5(C)[C@@H](O)CC[C@H]5C43)nn2)c1C (some centres undefined),96.9% (inactive)
6,O=C1CSC(c2ccccc2)N1c1ccccc1 (centres undefined),110% (inactive)
7,O=C1NCC(=O)N(Cc2ccco2)[C@H]1Cc1ccccc1,85.5% (inactive)
8,O=C(Nc1cccc2[nH]c(C(F)(F)F)nc12)c1cc(Cl)ccc1Cl,4.93% (active)
9,CCNCCNc1cc(-c2ccc(C(F)(F)F)cc2)c(C#N)c2nc3cc(Cl)c(Cl)cc3n12,-94.7% (active)
10,COc1cc(NC(=O)c2cccc(-c3cc(=O)c4c(O)c(OC)c(OC)cc4o3)c2)cc(OC)c1OC,74.8% (inactive)
11,Cc1cc(C(c2ccccc2)c2ccccc2)ccc1NS(=O)(=O)c1ccccc1,123% (inactive)
12,COc1ccc(-c2nc3sc4c(c3c(=O)[nH]2)CCCC4)c2ccccc12,38.3% (inactive)
13,COc1ccc(OC)c(Nc2nc3nonc3nc2Nc2cccc(Br)c2)c1,7.4% (active)
14,O=C(O)CC1Sc2ccccc2NC1=O (centres undefined),149% (inactive)
15,O=C(c1ccccc1)c1ccc(Cl)c([N+](=O)[O-])c1,107% (inactive)
16,Nc1c(C(=O)Nc2ccccc2)sc2nc3c(cc12)CCCCCC3,36.3% (inactive)
17,O=C1CSC(c2ccccc2O)N1c1nnc(Cn2cnnc2)o1 (centres undefined),145% (inactive)
18,Clc1ccc2[nH]c3c(NCCCN4CCOCC4)ncnc3c2c1,78.3% (inactive)
19,CN(C)c1ccc(/C=C/c2c(F)cccc2F)cc1,109% (inactive)
20,COC(=O)CCCNC(=O)C(=O)c1c(O)c(O)c(C(C)C)c2cc(C)c(-c3c(C)cc4c(C(C)C)c(O)c(O)c(C(=O)C(=O)NCCCC(=O)OC)c4c3O)c(O)c12,7.48% (active)
21,CCOc1cccnc1/C=N/NC(N)=S,66% (inactive)
22,COc1ccc(/C(C)=N/NS(=O)(=O)c2ccc(C)cc2)cc1OC,104% (inactive)
23,COc1cc(NC(=O)c2cc(O)c(CC=C(C)C)c(O)c2)cc2c1O[C@]1(C)CC[C@@H](O)C(C)(C)[C@H]1C2,56.4% (inactive)
24,CCCCNC(=O)NS(=O)(=O)c1ccc(N2N=C(c3ccc(C)cc3C)CC2c2ccc(N(C)C)cc2)cc1 (centres undefined),83% (inactive)
25,N#Cc1c(-c2ccc(C(F)(F)F)cc2)cc(N2CC(O)C2)n2c1nc1ccccc12,64% (inactive)

# System: ACHN renal
# Experiment: as above
# Conditions: 10 µM unless noted
row,SMILES,growth
1,COc1cc(NC(=O)c2cccc(-c3cc(=O)c4c(OC)c(OC)c(OC)cc4o3)c2)cc(OC)c1OC,56.7% (inactive)
2,COc1ccc(NC(=O)c2cccc(-c3cc(=O)c4c(O)c(OC)c(OC)cc4o3)c2)cc1,83.6% (inactive)
3,O=C1NN(C(=O)c2ccc(O)cc2)C(c2ccccc2)=N/C1=C\c1cn(-c2ccccc2)nc1-c1ccccc1,88.4% (inactive)
4,CO[C@H]1/C=C/O[C@@]2(C)Oc3c(C)c(O)c4c(c3C2=O)C(=O)C(/C=N/N(c2ccccc2)c2ccccc2)=C(NC(=O)/C(C)=C\C=C\[C@H](C)[C@H](O)[C@@H](C)[C@@H](O)[C@@H](C)[C@H](OC(C)=O)[C@@H]1C)C4=O,-33% (active)
5,C[C@@H]1C(=O)N(C[C@H](Cc2ccccc2)N(Cc2ccccc2)Cc2ccccc2)[C@]1(Cc1ccccc1)C(=O)OC(C)(C)C,63.9% (inactive)
6,COc1cc(/C=C/C(=O)c2cccc(-n3cc(-c4ccc(Cl)cc4)[nH]c3=O)c2)cc(OC)c1OC,67.5% (inactive)
7,COc1cc(-c2ccc(N=Nc3c(O)c(C(=O)Nc4ccccc4OC)cc4ccccc34)c(OC)c2)ccc1N=Nc1c(O)c(C(=O)Nc2ccccc2OC)cc2ccccc12,90.7% (inactive)
8,CC/C=C/[C@@H]1C=C[C@@H]2CCC[C@H]2[C@@H]1CC[C@H](O)[C@H](C)N,-56.8% (active)
9,COc1ccc(C(=O)/C=C/c2cc3c(c(OC)c2)OCC(=O)N3)cc1,46.3% (inactive)
10,Nc1nc(N)c(-c2ccc(Cl)cc2)c(/C=C/c2ccc([N+](=O)[O-])cc2)n1,90.8% (inactive)
11,C=C(Cl)COC(=O)C(C)(C)O,105% (inactive)
12,O=C1Nc2ccccc2SC1C1SC(=S)N(Cc2ccccc2)C1=O (centres undefined),108% (inactive)
13,COc1ccc(OC)c(Nc2nc3nonc3nc2Nc2cc(OC)ccc2OC)c1,-33.4% (active)
14,COc1cc2oc(-c3cccc(C(=O)Nc4ccc(C)cc4)c3)cc(=O)c2c(OC)c1OC,34.2% (inactive)
15,O=C1c2ccccc2C2(c3ccc(O)cc3)c3ccccc3Oc3cccc1c32 (centres undefined),43.4% (inactive)
16,COc1ccc(-c2cc(-c3cc(OC)ccc3OC)[nH]c(=O)c2C#N)cc1,85.3% (inactive)
17,N[C@@H]1CCC[C@H]1NCCCCN1C(=O)c2cccc3cccc(c23)C1=O,52.9% (inactive)
18,NC(=S)N/N=C/C(=O)O,91.2% (inactive)
19,COC1=CC(c2ccc[nH]2)=N/C1=C\c1[nH]c(C)c(C(=O)OCCn2cc(CCC[C@@H]3Cc4cc(O)ccc4C4CC[C@]5(C)[C@@H](O)CC[C@H]5C43)nn2)c1C (some centres undefined),66.5% (inactive)
20,O=C1CSC(c2ccccc2)N1c1ccccc1 (centres undefined),101% (inactive)

row,SMILES,growth
1,O=C1NCC(=O)N(Cc2ccco2)[C@H]1Cc1ccccc1,105% (inactive)
2,O=C(Nc1cccc2[nH]c(C(F)(F)F)nc12)c1cc(Cl)ccc1Cl,48.1% (inactive)
3,CCNCCNc1cc(-c2ccc(C(F)(F)F)cc2)c(C#N)c2nc3cc(Cl)c(Cl)cc3n12,-100% (active)
4,COc1cc(NC(=O)c2cccc(-c3cc(=O)c4c(O)c(OC)c(OC)cc4o3)c2)cc(OC)c1OC,16.3% (inactive)
5,Cc1cc(C(c2ccccc2)c2ccccc2)ccc1NS(=O)(=O)c1ccccc1,106% (inactive)
6,COc1ccc(-c2nc3sc4c(c3c(=O)[nH]2)CCCC4)c2ccccc12,-32.5% (active)
7,COc1ccc(OC)c(Nc2nc3nonc3nc2Nc2cccc(Br)c2)c1,-22.5% (active)
8,O=C(O)CC1Sc2ccccc2NC1=O (centres undefined),95.5% (inactive)
9,O=C(c1ccccc1)c1ccc(Cl)c([N+](=O)[O-])c1,98.2% (inactive)
10,Nc1c(C(=O)Nc2ccccc2)sc2nc3c(cc12)CCCCCC3,26.5% (inactive)
11,O=C1CSC(c2ccccc2O)N1c1nnc(Cn2cnnc2)o1 (centres undefined),89.4% (inactive)
12,Clc1ccc2[nH]c3c(NCCCN4CCOCC4)ncnc3c2c1,45.1% (inactive)
13,CN(C)c1ccc(/C=C/c2c(F)cccc2F)cc1,92.7% (inactive)
14,COC(=O)CCCNC(=O)C(=O)c1c(O)c(O)c(C(C)C)c2cc(C)c(-c3c(C)cc4c(C(C)C)c(O)c(O)c(C(=O)C(=O)NCCCC(=O)OC)c4c3O)c(O)c12,3.45% (active)
15,CCOc1cccnc1/C=N/NC(N)=S,35.7% (inactive)
16,COc1ccc(/C(C)=N/NS(=O)(=O)c2ccc(C)cc2)cc1OC,103% (inactive)
17,COc1cc(NC(=O)c2cc(O)c(CC=C(C)C)c(O)c2)cc2c1O[C@]1(C)CC[C@@H](O)C(C)(C)[C@H]1C2,36.2% (inactive)
18,CCCCNC(=O)NS(=O)(=O)c1ccc(N2N=C(c3ccc(C)cc3C)CC2c2ccc(N(C)C)cc2)cc1 (centres undefined),48.6% (inactive)
19,N#Cc1c(-c2ccc(C(F)(F)F)cc2)cc(N2CC(O)C2)n2c1nc1ccccc12,43.4% (inactive)
